Screening data from PubChem BioAssay.
Compounds with a hit are over-represented: about 10% of the library has one in this group of screens.
HEK293 tox: Cytotoxic Profiling in HEK 293 Cell Line of Diverse Libraries Using Quantitative High-Throughput Screening; HEK 293 viability, ATP luminescence (CellTiter-Glo), 48-72 h; Potency, µM (doses to about 115 µM), for the others: top-dose activity change, negative = cytotoxicity, most hits filed as inhibitors; hit rate 6.6% among 94,000; also: nearly all actives have a fitted effect of over 60% in size
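HEK 293 seeded at 250 cells/well receive compound via pintool. After 48 or 72 hr at 37 degree Celsius, 5% CO2 and 95% humidity, CellTiter-Glo is dispensed and luminescence read following 10 min at room temperature.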
FLuc inh: Firefly luciferase inhibition profiling of diverse chemical library using quantitative high-throughput screening. purified P. pyralis luciferase, luminescence, biochemical. Potency, µM (doses to about 115 µM), usual class: inhibitors. hit rate 2.5% among 76,000. AID 1347043, 2019; also: nearly all actives have a fitted effect of over 65% in size
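Luminescence read by CCD imaging after purified firefly luciferase (10nM final) was added to substrate buffer holding 10uM D-luciferin and 10uM ATP, pH 7.5, pre-dosed with compound.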
GPT2 inh: Primary qHTS assay for inhibitors of Glutamate pyruvate transaminase 2 (GPT2) | Potency, µM (doses to about 57.7 µM), without a hit: top-dose activity change, negative = inhibition, most hits filed as inhibitors | hit rate 0.25% among 100,000 | Alanine aminotransferase 2 (Homo sapiens), Q8TD30 | AID 1671188, 2021 | Recombinant GPT2, coupled pyruvate oxidase/HRP Amplex Red fluorescence; also: nearly all actives have a fitted effect of over 60% in size
Target sequence (Q8TD30 whole entry, looked up): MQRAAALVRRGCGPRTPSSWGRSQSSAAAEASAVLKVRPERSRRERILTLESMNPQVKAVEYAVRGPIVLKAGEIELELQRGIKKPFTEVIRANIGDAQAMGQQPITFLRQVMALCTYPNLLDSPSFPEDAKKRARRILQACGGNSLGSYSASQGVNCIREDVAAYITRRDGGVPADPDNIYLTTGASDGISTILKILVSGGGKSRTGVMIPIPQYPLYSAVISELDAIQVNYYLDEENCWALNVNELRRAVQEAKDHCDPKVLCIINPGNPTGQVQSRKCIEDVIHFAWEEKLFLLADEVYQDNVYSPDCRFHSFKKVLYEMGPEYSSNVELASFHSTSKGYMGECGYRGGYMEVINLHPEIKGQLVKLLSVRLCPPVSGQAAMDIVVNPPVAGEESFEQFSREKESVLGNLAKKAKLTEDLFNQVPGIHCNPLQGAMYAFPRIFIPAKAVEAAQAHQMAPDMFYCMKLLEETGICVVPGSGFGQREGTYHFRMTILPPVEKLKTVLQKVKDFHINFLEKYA
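Inhibition is scored from Amplex Red fluorescence generated when pyruvate oxidase and HRP act on pyruvate released by GPT2. Reactions contain 10ng/uL enzyme, 250uM a-KG and 2mM L-alanine and run 30 min at room temperature.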
hNpr1 antagonist: Natriuretic polypeptide receptor (hNpr1) antagonism - Primary qHTS. Atrial natriuretic peptide receptor 1 (Homo sapiens), P16066. HEK293 hNpr1 GloSensor cGMP, ANP-stimulated luminescence. Potency, µM (doses to about 46.3 µM), without a hit: top-dose activity change, negative = inhibition, usual class: inhibitors. hit rate 1.6% among 76,000. AID 1347048, 2019; calls by dose curve; also: nearly all actives have a fitted effect of over 60% in size
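HEK293 cells stably expressing human Npr1 and cGMP GloSensor pGS-40F, loaded 2 h with 2% GloSensor reagent, given compound 30 min at room temperature. Luminescence read before and 20 min after 0.1 nM hNppA.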
NIH3T3 tox: Cytotoxic Profiling in NIH 3T3 Cell Line of Diverse Libraries Using Quantitative High-Throughput Screening | NIH 3T3 viability, CellTiter-Glo ATP luminescence, 48-72 h | Potency, µM (titrated, usually from 96.7 µM), inactives show at the highest dose activity change, negative = cytotoxicity, actives largely listed as inhibitors | hit rate 4.3% among 94,000 | AID 1345082, 2018; also: nearly all actives have a fitted effect of over 55% in size
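ATP-dependent luminescence (CellTiter-Glo) served as the viability signal for NIH 3T3 cells treated with compound for 48 or 72 hr at 37 °C.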
* marks the source's active call; other numbers are inactive results; i = inactive; ? = inconclusive; . = no result shown; [ ] = dose if it differs, or a comment. Unless noted, calls follow the shape of the dose curve; as a rule, active = well fitted curve in the direction sought with a large enough effect; inconclusive = small, poorly fitted or top-dose-only effect, or another doubt; inactive = no such curve, though single readings can be large; an effect the other way counts as inactive or inconclusive. % is scaled to controls: 0 for no effect and ±100 for the full control effect; potency is read from the fitted curve at half-maximal effect.

SMILES	HEK293 tox	FLuc inh	GPT2 inh	hNpr1 antagonist	NIH3T3 tox
Cc1nc(-c2ccc(F)cc2)cc([C@H]2CN3CC[C@H]2C[C@@H]3CNS(=O)(=O)Cc2ccccc2)n1	35µM*	i	i	4%	79µM*
CC(C)n1c(C2CCNCC2)nn(C)c1=O	1%	i	i	5%	-3%
C#C[C@H]1CN2CC[C@H]1C[C@@H]2COC(=O)Nc1ccc(Br)cc1	?	i	?	-3%[70.6 µM]	?
C#C[C@H]1CN2CC[C@H]1C[C@@H]2COC(=O)Nc1ccc(OC(F)(F)F)cc1	?	i	-3%[88.5 µM]	?	40µM*
Cn1nc(-c2ccc(F)cc2)cc1[C@H]1CN2CC[C@H]1C[C@@H]2CNC(=O)c1cccs1	45µM*	i	?	-19%[70.6 µM]	56µM*
COc1cc2c(cc1Oc1ccccc1)NC(=O)C21CCN(C(=O)c2cccc(O)c2)CC1	45µM*	i	?	-17%	?
CCC(=O)N1[C@H]2CC[C@@H]1c1cnc(-c3ccc(F)cc3)nc1C2	-22%	i	i	?	-24%
COc1ccc(-c2cc([C@H]3CN4CC[C@H]3C[C@@H]4CNC(=O)Nc3cccc4ccccc34)n(C)n2)cc1OC	45µM*	i	i	3%	?
CN1CCc2c([nH]c3ccccc23)C12CCNCC2	89µM*	i	3%	-1%	?
CSc1cccc(NC(=O)NC[C@H]2C[C@@H]3CCN2C[C@@H]3CN(C)c2ccccc2)c1	25µM*	?	i	-17%[70.6 µM]	32µM*
NC1CC1c1ccccc1 (stereo not given)	.	.	-1%	.	.
COc1cccc(CC(=O)N2[C@H]3CC[C@@H]2c2cnc(-c4ccc(F)cc4)nc2C3)c1	32µM*	i	-34%	5%	?
Cc1nc(-c2cccs2)cc([C@H]2CN3CC[C@H]2C[C@@H]3CNC(=O)Nc2cccc(C(F)(F)F)c2)n1	25µM*	i	i	4%	25µM*
Cn1cc(C(=O)N2[C@H]3CC[C@@H]2c2cnc(-c4ccc(F)cc4)nc2C3)cn1	?	i	i	0%	-23%
CN(CC[C@H](N)CC(=O)N[C@H]1C=C[C@@H](n2ccc(N)nc2=O)O[C@@H]1C(=O)O)C(=N)N	.	.	1%[11.5 µM]	.	.
Cc1ccc(C(=O)NC[C@H]2C[C@@H]3CCN2C[C@@H]3c2cc(-c3ccc(F)cc3)nn2C)cc1	25µM*	i	4%[88.5 µM]	-27%[70.6 µM]	25µM*
C=C[C@H]1[C@H](O[C@@H]2O[C@H](CO)[C@@H](O)[C@H](O)[C@H]2O)OC=C2C(=O)OCC[C@H]21	.	.	i	.	.
CCCCCC(=O)N1C[C@H](C(=O)OCC)[C@H]2c3ccccc3N(CC3CC3)C(=O)[C@]21C	32µM*	.	i	.	?
COc1cccc([C@@H]2CCN(Cc3cccc4nsnc34)C[C@H]2O)c1	?	i	-5%	-1%	-21%
CC1(C)C(C=C(Cl)Cl)C1C(=O)OC(C#N)c1cccc(Oc2ccccc2)c1 (stereo not given)	.	.	-1%	.	.
COc1ccc(-c2cc3c(cn2)CN(C)CCN3)cc1OC	-43%[172 µM]	?	-46%[88.5 µM]	-11%[70.6 µM]	?
C#C[C@H]1CN2CC[C@H]1C[C@@H]2COC(=O)Nc1ccc(C(C)(C)C)cc1	?	i	i	-1%[70.6 µM]	79µM*
CC(C)NC(=O)OC[C@H]1C[C@@H]2CCN1C[C@@H]2c1cc(-c2ccc3ccccc3c2)nn1C	28µM*	40µM*	?	-25%[70.6 µM]	28µM*
O=C(NC[C@H]1C[C@@H]2CCN1C[C@@H]2CN1CCN(c2ccc(F)cc2)CC1)Nc1ccsc1	79µM*	i	i	1%	?
O=C(C1CCC1)N1[C@H]2CC[C@@H]1c1cnc(-c3ccccc3)nc1C2	?	i	i	?	-21%
SMILES	HEK293 tox	FLuc inh	GPT2 inh	hNpr1 antagonist	NIH3T3 tox
CCS(=O)(=O)N1[C@H]2CC[C@@H]1c1cnc(-c3ccc(F)cc3)nc1C2	40µM*	i	?	?	-30%
COc1cc2c(cc1Oc1ccccc1)NC(=O)C21CCN(C(=O)Cc2ccccc2)CC1	40µM*	i	5%	?	?
CCCNC(=O)OC[C@H]1C[C@@H]2CCN1C[C@@H]2c1cc(-c2ccc3ccccc3c2)nn1C	63µM*	i	2%[88.5 µM]	-10%[70.6 µM]	32µM*
CSc1cccc(NC(=O)NC[C@H]2C[C@@H]3CCN2C[C@@H]3CN(C)Cc2ccccc2)c1	28µM*	i	1%	-1%	22µM*
O=C(NC[C@H]1C[C@@H]2CCN1C[C@@H]2CN1CCN(c2ccc(F)cc2)CC1)Nc1ccccc1	?	i	1%	-5%	-23%
Cc1ccccc1S(=O)(=O)N1[C@H]2CC[C@@H]1c1cnc(-c3ccccc3)nc1C2	25µM*	i	i	?	?
COc1ccc(CC2C(=O)NC(C)C(=O)N(C)C3Cc4ccc(cc4)Oc4cc(ccc4OC4OC(CO)C(O)C(O)C4O)CC(C(=O)NC(C)C(=O)NC(CCC(=O)O)C(=O)N2C)N(C)C3=O)cc1 (stereo not given)	.	.	0%[17.1 µM]	.	.
Cc1ccc(C(=O)NC[C@H]2C[C@@H]3CCN2C[C@@H]3c2cc(-c3ccccc3Br)nc(C)n2)cc1	?	i	i	-5%	?
Cc1nc(-c2ccccc2)cc([C@H]2CN3CC[C@H]2C[C@@H]3CNC(=O)C2CC2)n1	-12%[172 µM]	i	?	-1%[70.6 µM]	-23%[174 µM]
O=C(Nc1ccc2n(c1=O)C[C@H]1C[C@@H]2CN(C(=O)Nc2ccccc2)C1)c1ccncc1	0%[172 µM]	i	-25%[88.5 µM]	3%[70.6 µM]	?
Cc1ccc(C(=O)NC[C@H]2C[C@@H]3CCN2C[C@@H]3c2cc(-c3cccs3)nc(C)n2)cc1	?	i	i	-20%[70.6 µM]	28µM*
CC[C@H]1CN2CC[C@H]1C[C@@H]2CNS(=O)(=O)c1cccs1	-1%[172 µM]	i	2%[88.5 µM]	0%[70.6 µM]	1%[174 µM]
Cn1nc(-c2ccc3ccccc3c2)cc1[C@H]1CN2CC[C@H]1C[C@@H]2CNS(=O)(=O)c1cccs1	?	?	-30%	-4%	20µM*
Cc1ccc2nc(C(=O)N3CC4CC(C3)c3cccc(=O)n3C4)cn2c1 (stereo not given)	2%	i	i[11.5 µM]	0%	4%
